“And” between values parts separate entries of the source, which are not always exact repeats. Equal values may be shown once. The source holds several records for some structures; these can differ, active in one and inactive in another. The source made the active and inactive calls. How the source made its calls: active means hit-call score of the fitted dose curve at least 0.9, where 1 is the maximum; inactive means score below 0.9.
Experiments:
[1] = molecular target: Bile acid receptor (Homo sapiens) (UniProt Q96RI1); assay: ATG_IR1_CIS: Attagene CIS-FACTORIAL HepG2 Assay for human Nuclear Receptor Subfamily 1 Group H Member 4 (NR1H4), IR1 submotif (AID 2282946); settings: IR1 reporter transcription, actives raise or lower the signal
Summary of the method: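 Fluorescence of capillary-separated, HpaI-digested RT-PCR reporter products gave IR1-element mRNA induction in HepG2 cells 24 h after dosing. Endogenous transcription factors drove the cis-regulated reporters; activity was fitted bidirectionally against DMSO.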

[2] = ATG_GRE_CIS: Attagene CIS-FACTORIAL HepG2 Assay for human Glucocorticoid Response Elements (GRE) (AID 2282947); settings: HepG2 GRE cis-reporter, Attagene multiplex mRNA; actives raise or lower the signal
Summary of the method: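 Read-out: fluorescent reporter-transcript fragments separated by capillary electrophoresis after RT-PCR. Transiently transfected HepG2 cells carrying cis-element-driven reporter units were dosed for 24 h; gain or loss of signal fitted against DMSO control.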

[3] = ATG_ISRE_CIS: Attagene CIS-FACTORIAL HepG2 Assay for human Interferon Regulatory Factor 1 (IRF1) binding to an Interferon-Stimulated Response Element (ISRE) (AID 2282948); settings: HepG2 ISRE cis-reporter (Attagene), mRNA transcription readout; actives raise or lower the signal
Summary of the method: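 Signal reflects induction or loss of ISRE-linked reporter mRNA in transiently transfected HepG2 cells after a 24 h treatment, detected by fluorescent RT-PCR fragments on capillary electrophoresis and normalised to DMSO.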

[4] = ATG_M_32_CIS: Attagene CIS-FACTORIAL HepG2 Assay for M32 Transcription Factor (Internal Marker) (AID 2282949); settings: HepG2 Attagene cis-factorial M32 reporter, mRNA; actives raise or lower the signal;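 further: background control marker of the multiplexed CIS panel rather than a real target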
Summary of the method: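 Transient MRTU transfection of HepG2; 24 h compound treatment; TriZol RNA, oligo(dT) RT, reporter PCR, 6-FAM primer extension, HpaI cut, CE. Gain/loss of signal vs DMSO.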

[5] = ATG_M_06_CIS: Attagene CIS-FACTORIAL HepG2 Assay for M06 Transcription Factor (Internal Marker) (AID 2282950); settings: HepG2 Attagene CIS-FACTORIAL M06 internal marker reporter; actives raise or lower the signal
Summary of the method: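 Serves as a background control readout. Transfected HepG2 exposed to compounds for 24 h, then reporter transcripts quantified by fluorescent RT-PCR and capillary electrophoresis. Both directions fitted against DMSO baseline.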

[6] = molecular target: Hypoxia-inducible factor 1-alpha (Homo sapiens) (UniProt Q16665); assay: ATG_HIF1a_CIS: Attagene CIS-FACTORIAL HepG2 Assay for human Hypoxia Inducible Factor 1 (HIF1A) (AID 2282951); settings: HepG2 Attagene cis-factorial HIF1a reporter transcription; actives raise or lower the signal
Summary of the method: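 HepG2, transient cis-reporter library, 24 h dosing. RNA → RT (oligo dT) → PCR → 6-FAM primer extension → HpaI → CE. Bidirectional curve fit vs DMSO.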

[7] = molecular target: Hepatocyte nuclear factor 6 (Homo sapiens) (UniProt Q9UBC0); assay: ATG_HNF6_CIS: Attagene CIS-FACTORIAL HepG2 Assay for human Hepatocyte Nuclear Factor 6 (HNF6) (AID 2282952); settings: HepG2 Attagene cis-factorial HNF6 reporter transcription; actives raise or lower the signal
Summary of the method: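 Using cis-element reporters in HepG2 liver cells, the assay tracks endogenous factor-driven transcription 24 h post-dosing. Signal comes from 6-FAM-labelled, HpaI-digested RT-PCR fragments, with gain or loss scored against DMSO.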

[8] = molecular target: Heat shock factor protein 1 (Homo sapiens) (UniProt Q00613); assay: ATG_HSE_CIS: Attagene CIS-FACTORIAL HepG2 Assay for human Heat Shock Transcription Factor 1 (HSE) (AID 2282953); settings: HepG2 HSE cis-reporter, Attagene RNA transcription; actives raise or lower the signal
Summary of the method: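 Endogenous transcription factor activity in transiently transfected HepG2, read as reporter mRNA by RT-PCR with fluorescent capillary electrophoresis after 24 h. Gain or loss of signal fitted versus DMSO baseline.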

[9] = ATG_PBREM_CIS: Attagene CIS-FACTORIAL HepG2 Assay for human Phenobarbital-responsive Enhancer Module (PBREM) (AID 2282955); settings: HepG2 PBREM cis-reporter, Attagene multiplexed transcription; actives raise or lower the signal
Summary of the method: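 HepG2, transient MRTU transfection, 24 h dosing; RNA → oligo(dT) RT → PCR → 6-FAM extension → HpaI → CE. Bidirectional fit vs DMSO.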

[10] = molecular target: Paired box protein Pax-6 (Homo sapiens) (UniProt P26367); assay: ATG_Pax6_CIS: Attagene CIS-FACTORIAL HepG2 Assay for human Paired Box 6 (PAX6) (AID 2282956); settings: HepG2 CIS-FACTORIAL PAX6 reporter transcription, RNA readout; actives raise or lower the signal
Summary of the method: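 Values derive from bidirectional curve fitting of reporter mRNA signal relative to DMSO. HepG2 cells bearing transfected cis-regulated MRTUs were exposed for 24 h; transcripts were read by RT-PCR and capillary electrophoresis.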

[11] = ATG_PXRE_CIS: Attagene CIS-FACTORIAL HepG2 Assay for human Pregnane X Receptor Element (PXRE) (AID 2282957); settings: HepG2 Attagene CIS-FACTORIAL PXRE reporter, mRNA; actives raise or lower the signal
Summary of the method: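 Using HepG2 transfected with multiple reporter transcription units, endogenous factor-driven transcription was scored as reporter mRNA after 24 h exposure.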

[12] = ATG_PPRE_CIS: Attagene CIS-FACTORIAL HepG2 Assay for human Peroxisome Proliferator-activated Response Element (PPRE) (AID 2282958); settings: HepG2 PPRE cis-element reporter, Attagene transcription factor profiling; actives raise or lower the signal
Summary of the method: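 Transcript-level reporter induction in transfected HepG2 cells after 24 h chemical exposure, quantified by fluorescence from RT-PCR products separated by capillary electrophoresis.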

[13] = ATG_RORE_CIS: Attagene CIS-FACTORIAL HepG2 Assay for human RAR-related Orphan Receptor Element (RORE) (AID 2282959); settings: HepG2 Attagene cis-factorial RORE reporter, mRNA; actives raise or lower the signal
Summary of the method: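 Multiplexed reporter assay measuring mRNA induction from a cis promoter element in transiently transfected HepG2 cells after 24 h treatment. Detection via RT-PCR and capillary electrophoresis fluorescence; DMSO serves as baseline.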

[14] = ATG_Sox_CIS: Attagene CIS-FACTORIAL HepG2 Assay for human SRY-box transcription factor (SOX) (AID 2282960); settings: HepG2 Attagene cis-factorial SOX reporter, mRNA; actives raise or lower the signal
Summary of the method: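 Cells were transfected with reporter constructs under cis-regulatory promoters, then exposed to chemicals for 24 h. Reporter transcripts were quantified by fluorescence after RT-PCR and capillary electrophoresis; activity was fitted in both directions against DMSO.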

[15] = molecular target: Transcription factor Sp1 (Homo sapiens) (UniProt P08047); assay: ATG_Sp1_CIS: Attagene CIS-FACTORIAL HepG2 Assay for human Specificity Protein 1 (Sp1) (AID 2282961); settings: HepG2 Sp1 cis-reporter transcription, actives raise or lower the signal
Summary of the method: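 Measures mRNA induction of an Sp1-linked reporter in HepG2 cells 24 h post-dosing. Multiplexed reporters read by RT-PCR and capillary electrophoresis; DMSO serves as negative control and baseline.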

[16] = ATG_SREBP_CIS: Attagene CIS-FACTORIAL HepG2 Assay for human Sterol Regulatory Element Binding (SREBP) (AID 2282962); settings: HepG2 Attagene cis-factorial SREBP reporter, mRNA; actives raise or lower the signal
Summary of the method: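 Values derive from bidirectional curve fitting with DMSO as baseline. The underlying measurement is reporter mRNA from cis-element-regulated units in transiently transfected HepG2, quantified by RT-PCR and capillary electrophoresis after 24 h exposure.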

[17] = molecular target: Signal transducer and activator of transcription 3 (Homo sapiens) (UniProt P40763); assay: ATG_STAT3_CIS: Attagene CIS-FACTORIAL HepG2 Assay for human Signal Transducer and Activator of Transcription 3 (STAT3) (AID 2282963); settings: HepG2, Attagene cis-factorial STAT3 reporter transcription; actives raise or lower the signal
Summary of the method: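 Readout: fluorescent reporter mRNA fragments resolved by capillary electrophoresis. Setup: HepG2 transfected with MRTUs reporting endogenous transcription-factor activity, dosed 24 h. Gain or loss of signal fitted bidirectionally against DMSO control.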

[18] = ATG_TA_CIS: Attagene CIS-FACTORIAL HepG2 Assay for human TA Basal Promoter (AID 2282964); settings: HepG2 Attagene CIS-factorial TA basal promoter reporter; actives raise or lower the signal
Summary of the method: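 Background-control readout: TA basal promoter reporter mRNA, fitted in both directions relative to DMSO. Measured by RT-PCR and capillary electrophoresis 24 hours after treating HepG2 human liver cells transiently carrying multiplexed cis-regulated reporter constructs.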

[19] = ATG_TCF_b_cat_CIS: Attagene CIS-FACTORIAL HepG2 Assay for human T-Cell-Factor with beta-catenin (TCF/b-cat) (AID 2282965); settings: HepG2 TCF/beta-catenin cis-reporter transcription, actives raise or lower the signal
Summary of the method: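 Cells of the HepG2 line carry transiently transfected reporter units whose promoters respond to endogenous factors. Twenty-four hours post-dosing, reporter mRNA induction is measured by fluorescent RT-PCR and capillary electrophoresis, with DMSO as baseline.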

[20] = ATG_MRE_CIS: Attagene CIS-FACTORIAL HepG2 Assay for human Metal Responsive Element (MRE) (AID 2282954); settings: HepG2 MRE cis-reporter transcription, Attagene multiplex; actives raise or lower the signal
Summary of the method: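 RT-PCR/capillary electrophoresis readout of reporter mRNA, 24 h post-dosing, in HepG2 cells transfected with multiplexed cis-regulated reporter constructs. Gain or loss of signal fitted bidirectionally against DMSO baseline.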

Measured: AC50

Sequence of Hepatocyte nuclear factor 6 (Homo sapiens) (Q9UBC0 whole entry, looked up, the tested form may be a part): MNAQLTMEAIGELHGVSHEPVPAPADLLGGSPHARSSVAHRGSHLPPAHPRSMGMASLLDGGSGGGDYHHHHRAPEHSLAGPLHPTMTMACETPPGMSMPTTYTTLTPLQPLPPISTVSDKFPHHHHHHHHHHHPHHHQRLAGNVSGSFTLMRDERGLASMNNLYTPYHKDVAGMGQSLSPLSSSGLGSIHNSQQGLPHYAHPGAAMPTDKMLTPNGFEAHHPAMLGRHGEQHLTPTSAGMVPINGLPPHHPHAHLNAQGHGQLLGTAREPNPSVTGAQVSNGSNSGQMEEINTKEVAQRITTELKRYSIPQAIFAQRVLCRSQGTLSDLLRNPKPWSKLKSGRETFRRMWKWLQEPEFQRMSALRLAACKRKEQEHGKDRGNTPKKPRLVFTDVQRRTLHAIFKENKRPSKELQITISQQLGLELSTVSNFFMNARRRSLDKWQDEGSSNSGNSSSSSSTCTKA
Sequence of Hypoxia-inducible factor 1-alpha (Homo sapiens) (Q16665 whole entry, looked up): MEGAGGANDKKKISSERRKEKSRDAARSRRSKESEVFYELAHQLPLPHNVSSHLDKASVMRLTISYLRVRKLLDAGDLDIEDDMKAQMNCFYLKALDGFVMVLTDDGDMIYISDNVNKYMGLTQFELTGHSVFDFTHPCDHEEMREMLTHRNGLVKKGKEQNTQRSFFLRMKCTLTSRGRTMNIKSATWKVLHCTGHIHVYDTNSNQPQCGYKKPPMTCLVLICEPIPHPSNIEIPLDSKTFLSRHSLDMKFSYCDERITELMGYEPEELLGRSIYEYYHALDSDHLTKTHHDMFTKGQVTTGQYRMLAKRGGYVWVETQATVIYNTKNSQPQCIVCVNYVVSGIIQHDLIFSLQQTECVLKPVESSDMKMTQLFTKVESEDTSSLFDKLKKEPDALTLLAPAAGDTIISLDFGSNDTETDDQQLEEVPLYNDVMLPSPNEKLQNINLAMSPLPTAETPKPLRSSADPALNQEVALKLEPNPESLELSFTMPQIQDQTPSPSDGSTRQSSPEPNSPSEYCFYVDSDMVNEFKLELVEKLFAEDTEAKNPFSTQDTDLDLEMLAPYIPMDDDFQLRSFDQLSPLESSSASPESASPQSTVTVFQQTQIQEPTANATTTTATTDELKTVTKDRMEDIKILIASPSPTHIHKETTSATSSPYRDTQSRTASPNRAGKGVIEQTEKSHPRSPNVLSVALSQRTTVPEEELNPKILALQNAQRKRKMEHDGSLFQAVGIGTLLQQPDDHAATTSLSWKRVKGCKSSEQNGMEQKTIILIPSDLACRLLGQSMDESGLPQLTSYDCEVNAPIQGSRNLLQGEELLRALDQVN
Sequence of Paired box protein Pax-6 (Homo sapiens) (P26367 whole entry, looked up): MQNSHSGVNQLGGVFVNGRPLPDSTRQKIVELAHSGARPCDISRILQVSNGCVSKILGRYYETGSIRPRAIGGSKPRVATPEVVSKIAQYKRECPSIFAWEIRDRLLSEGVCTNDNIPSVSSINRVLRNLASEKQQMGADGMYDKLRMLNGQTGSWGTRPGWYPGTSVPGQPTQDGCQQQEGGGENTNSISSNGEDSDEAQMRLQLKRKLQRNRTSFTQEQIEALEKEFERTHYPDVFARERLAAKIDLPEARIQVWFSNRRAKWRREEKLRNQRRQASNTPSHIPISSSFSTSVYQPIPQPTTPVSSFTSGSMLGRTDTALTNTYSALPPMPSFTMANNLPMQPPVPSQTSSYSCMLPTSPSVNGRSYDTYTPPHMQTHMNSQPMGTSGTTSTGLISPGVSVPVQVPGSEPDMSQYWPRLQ
Sequence of Bile acid receptor (Homo sapiens) (Q96RI1 whole entry, looked up): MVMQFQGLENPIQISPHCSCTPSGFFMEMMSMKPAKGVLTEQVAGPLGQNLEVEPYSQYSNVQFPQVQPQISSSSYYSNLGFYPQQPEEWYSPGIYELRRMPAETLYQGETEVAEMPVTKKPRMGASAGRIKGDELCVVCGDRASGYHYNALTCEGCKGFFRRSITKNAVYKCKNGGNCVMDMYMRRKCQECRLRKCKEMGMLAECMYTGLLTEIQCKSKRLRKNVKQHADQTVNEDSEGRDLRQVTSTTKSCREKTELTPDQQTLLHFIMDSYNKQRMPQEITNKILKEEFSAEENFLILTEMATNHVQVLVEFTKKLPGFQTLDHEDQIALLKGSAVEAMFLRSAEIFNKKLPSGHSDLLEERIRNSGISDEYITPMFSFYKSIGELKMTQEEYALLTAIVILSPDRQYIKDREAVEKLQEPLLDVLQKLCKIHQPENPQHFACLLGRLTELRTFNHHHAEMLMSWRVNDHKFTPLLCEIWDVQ
Sequence of Heat shock factor protein 1 (Homo sapiens) (Q00613 whole entry, looked up): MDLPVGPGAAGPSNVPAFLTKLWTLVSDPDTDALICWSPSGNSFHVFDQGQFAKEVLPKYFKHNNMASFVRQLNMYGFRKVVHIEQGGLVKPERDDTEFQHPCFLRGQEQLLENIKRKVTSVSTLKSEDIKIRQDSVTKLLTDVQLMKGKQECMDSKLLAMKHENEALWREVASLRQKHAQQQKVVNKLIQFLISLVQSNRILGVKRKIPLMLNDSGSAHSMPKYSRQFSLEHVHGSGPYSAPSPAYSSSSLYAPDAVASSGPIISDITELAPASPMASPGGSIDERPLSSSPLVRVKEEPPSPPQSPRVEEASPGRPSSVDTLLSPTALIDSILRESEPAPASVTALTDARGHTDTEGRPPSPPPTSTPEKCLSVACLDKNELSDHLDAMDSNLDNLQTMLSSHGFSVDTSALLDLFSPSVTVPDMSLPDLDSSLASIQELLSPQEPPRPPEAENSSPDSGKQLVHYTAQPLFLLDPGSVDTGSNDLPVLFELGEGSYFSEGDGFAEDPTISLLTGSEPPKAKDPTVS
Sequence of Transcription factor Sp1 (Homo sapiens) (P08047 whole entry, looked up): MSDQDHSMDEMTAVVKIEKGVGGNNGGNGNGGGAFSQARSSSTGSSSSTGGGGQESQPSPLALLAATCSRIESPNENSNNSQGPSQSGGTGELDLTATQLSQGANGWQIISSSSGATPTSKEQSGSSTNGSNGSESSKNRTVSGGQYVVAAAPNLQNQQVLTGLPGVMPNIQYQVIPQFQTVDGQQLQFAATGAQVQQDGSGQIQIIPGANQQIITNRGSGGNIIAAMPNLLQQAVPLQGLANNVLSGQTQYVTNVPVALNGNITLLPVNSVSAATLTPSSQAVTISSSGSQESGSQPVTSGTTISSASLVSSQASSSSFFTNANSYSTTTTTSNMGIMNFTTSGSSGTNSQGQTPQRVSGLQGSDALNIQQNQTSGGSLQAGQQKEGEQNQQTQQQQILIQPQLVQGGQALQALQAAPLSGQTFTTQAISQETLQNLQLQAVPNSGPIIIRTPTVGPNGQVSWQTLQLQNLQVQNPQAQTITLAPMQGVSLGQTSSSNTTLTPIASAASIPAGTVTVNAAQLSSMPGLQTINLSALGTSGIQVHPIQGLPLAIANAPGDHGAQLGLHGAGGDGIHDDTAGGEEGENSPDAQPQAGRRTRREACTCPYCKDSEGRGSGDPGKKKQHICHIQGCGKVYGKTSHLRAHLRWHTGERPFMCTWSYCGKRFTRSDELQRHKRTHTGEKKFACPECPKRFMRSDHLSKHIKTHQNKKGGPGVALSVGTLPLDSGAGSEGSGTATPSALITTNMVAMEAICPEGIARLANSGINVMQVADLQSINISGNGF
Sequence of Signal transducer and activator of transcription 3 (Homo sapiens) (P40763 whole entry, looked up, the tested form may be a part): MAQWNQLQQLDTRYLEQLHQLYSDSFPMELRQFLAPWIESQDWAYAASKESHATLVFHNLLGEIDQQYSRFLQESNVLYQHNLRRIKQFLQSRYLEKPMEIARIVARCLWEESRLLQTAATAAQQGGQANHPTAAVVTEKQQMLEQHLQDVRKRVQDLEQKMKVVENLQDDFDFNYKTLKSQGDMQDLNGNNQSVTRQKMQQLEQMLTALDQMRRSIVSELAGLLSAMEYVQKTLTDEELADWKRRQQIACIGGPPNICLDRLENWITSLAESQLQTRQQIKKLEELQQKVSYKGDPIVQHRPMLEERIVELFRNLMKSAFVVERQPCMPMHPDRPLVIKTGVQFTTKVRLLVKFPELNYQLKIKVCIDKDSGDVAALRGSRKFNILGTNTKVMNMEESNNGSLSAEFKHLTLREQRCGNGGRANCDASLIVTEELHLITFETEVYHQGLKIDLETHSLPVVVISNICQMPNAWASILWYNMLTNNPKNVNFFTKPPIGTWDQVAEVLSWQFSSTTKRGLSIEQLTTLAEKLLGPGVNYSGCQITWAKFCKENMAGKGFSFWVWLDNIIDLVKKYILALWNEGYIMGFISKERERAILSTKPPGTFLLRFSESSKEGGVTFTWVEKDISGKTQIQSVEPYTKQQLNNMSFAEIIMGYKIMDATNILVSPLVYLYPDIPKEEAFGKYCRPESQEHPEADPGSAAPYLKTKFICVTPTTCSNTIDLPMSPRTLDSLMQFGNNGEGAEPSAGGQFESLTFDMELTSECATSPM

Cc1c2ccccc2c(C)c2c1ccc1ccccc12
active: [1] 6.62 µM | [4] 55.3 µM | [11] 2.42 µM | [13] 54.8 µM | [14] 52.4 µM | [15] 6.93 µM | [19] 53.4 µM
not listed: [20]
inactive: all other assays above

O=C(O)Cn1c(=O)n(Cc2ccc(Br)cc2F)c(=O)c2ccc(Cl)cc21
active: [11] 8.54 µM
not listed: [12]
inactive: all other assays above

c1ccc(C[n+]2cccc3ccccc32)cc1
not listed: [13] | [19] | [20]
inactive: all other assays above

CCCCOC(=O)c1ccc(O)cc1
inactive: [1] | [2] | [3] | [4] | [5] | [7] | [8] | [20] | [9] | [10] | [11] | [12] | [14] | [15] | [16] | [17] | [18]
active: [3] 148 µM and 151 µM | [8] 148 µM | [20] 143 µM and 129 µM | [9] 58.9 µM | [10] 81.5 µM | [11] 27 µM and 24.1 µM | [12] 63.3 µM and 65.9 µM and 24.9 µM | [14] 100 µM | [16] 19.8 µM | [18] 79 µM

Cc1ccc(C(C)C)cc1
inactive: all assays above

CC1=CC(=O)/C(=C(/C)O)C(=O)O1
inactive: all assays above

CCCCCCCCCCCC[N+](C)(C)C
inactive: [1] | [2] | [4] | [5] | [6] | [7] | [8] | [20] | [9] | [10] | [11] | [12] | [14] | [15] | [17] | [18]
active: [3] 16.6 µM and 15.3 µM | [20] 33.4 µM | [11] 1.26 µM | [16] 26.1 µM and 25.6 µM

O=C1CCC(C2CCCCC2)CC1
inactive: [1] | [2] | [3] | [4] | [5] | [6] | [7] | [8] | [9] | [10] | [12] | [13] | [14] | [15] | [16] | [17] | [18] | [19]
active: [1] 151 µM and 159 µM | [3] 134 µM | [6] 0.821 µM | [8] 150 µM | [10] 156 µM | [11] 10.4 µM [middle of 4 runs] | [15] 171 µM

CCCCOC(=O)CC(CC(=O)OCCCC)(OC(C)=O)C(=O)OCCCC
inactive: [1] | [2] | [3] | [4] | [5] | [6] | [7] | [8] | [9] | [10] | [12] | [14] | [15] | [16] | [17] | [18] | [19]
active: [3] 26.7 µM | [20] 27.2 µM and 20.7 µM | [9] 26.6 µM | [11] 1.18 µM and 705 nM

NCc1cccc(C2CCN(C(=O)c3ccc(C#Cc4ccccc4F)o3)CC2)c1
active: [3] 19.4 µM | [8] 17.2 µM | [20] 9.13 µM | [9] 18 µM | [10] 16.4 µM | [12] 2.77 µM | [16] 8 µM | [18] 16.1 µM
not listed: [13] | [19]
inactive: all other assays above

Clc1cc(Cl)c2c(c1)N=C1CCCCCN1C2
active: [11] 13.2 µM | [19] 83.4 µM
not listed: [20]
inactive: all other assays above

— PubChem BioAssay (EPA / NIEHS)
